The source of these data is PMC12864922, “TDP-43 directly inhibits mRNA accumulation in neurites through modulation of mRNA stability”.

The full ranking holds about 9,900 sequences; the median of “r (bound/input frequency ratio)” is about 0.7, and the highest 2% start at about 6.5. Only a selection was taken, and the highest values are over-represented in it overall.

The labels stand for the following.
B1: ENSMUSG00000029636.426|Wasf3 (ssRNA)
RNA: GGGAGUUCUACAGUCCGACGAUCGCUUCGAUAUCCGCAUGCUAGUAAGUAGCUAGGUGGAUGGGUGGGUGGAUACAUGGAUGAGUGGAUGGGUGGAUUGGUGGGUGAGUGGAUAGGUGAAUGGAUGAUAGGUGGUGGAUGGUUGAGUGGGUGGAUUCAUGAUGGAUGGAUGGAUGGAUGGAUGGAUGGAUGGAUGGAUGAGUGGAUGGAUAAUAGGUUGAUGGGUGGAUAGGUAGAUGAGUGAAUAGAUAGAUAUAGAUCAGUGGGAGGAUUGGAAAGUAGGUGAAUGAAUGGAUGGCAGAUACUCUUGCGGUCGCACUAGUGUGGAAUUCUCGGGUGUCAAGG
B2: ENSMUSG00000029636.425|Wasf3 (ssRNA)
RNA: GGGAGUUCUACAGUCCGACGAUCGCUUCGAUAUCCGCAUGCUAAGGUGGGUAAGUAGCUAGGUGGAUGGGUGGGUGGAUACAUGGAUGAGUGGAUGGGUGGAUUGGUGGGUGAGUGGAUAGGUGAAUGGAUGAUAGGUGGUGGAUGGUUGAGUGGGUGGAUUCAUGAUGGAUGGAUGGAUGGAUGGAUGGAUGGAUGGAUGGAUGAGUGGAUGGAUAAUAGGUUGAUGGGUGGAUAGGUAGAUGAGUGAAUAGAUAGAUAUAGAUCAGUGGGAGGAUUGGAAAGUAGGUGAAUGAAUGGAUGGCUCUUGCGGUCGCACUAGUGUGGAAUUCUCGGGUGUCAAGG
B3: ENSMUSG00000029636.431|Wasf3 (ssRNA)
RNA: GGGAGUUCUACAGUCCGACGAUCGCUUCGAUAUCCGCAUGCUAACAUGGAUGAGUGGAUGGGUGGAUUGGUGGGUGAGUGGAUAGGUGAAUGGAUGAUAGGUGGUGGAUGGUUGAGUGGGUGGAUUCAUGAUGGAUGGAUGGAUGGAUGGAUGGAUGGAUGGAUGGAUGAGUGGAUGGAUAAUAGGUUGAUGGGUGGAUAGGUAGAUGAGUGAAUAGAUAGAUAUAGAUCAGUGGGAGGAUUGGAAAGUAGGUGAAUGAAUGGAUGGCAGAUAGAUGGAUCAAUUACAGAUGGAUGGAUGCAUCUCUUGCGGUCGCACUAGUGUGGAAUUCUCGGGUGUCAAGG
B4: ENSMUSG00000029636.436|Wasf3 (ssRNA)
RNA: GGGAGUUCUACAGUCCGACGAUCGCUUCGAUAUCCGCAUGCUAGUGAGUGGAUAGGUGAAUGGAUGAUAGGUGGUGGAUGGUUGAGUGGGUGGAUUCAUGAUGGAUGGAUGGAUGGAUGGAUGGAUGGAUGGAUGGAUGAGUGGAUGGAUAAUAGGUUGAUGGGUGGAUAGGUAGAUGAGUGAAUAGAUAGAUAUAGAUCAGUGGGAGGAUUGGAAAGUAGGUGAAUGAAUGGAUGGCAGAUAGAUGGAUCAAUUACAGAUGGAUGGAUGCAUGGAAUAGAUAGGUGGAUGGGUGGUGGCUAGCUCUUGCGGUCGCACUAGUGUGGAAUUCUCGGGUGUCAAGG
B5: ENSMUSG00000029636.424|Wasf3 (ssRNA)
RNA: GGGAGUUCUACAGUCCGACGAUCGCUUCGAUAUCCGCAUGCUAUGGGUUAGGUGGGUAAGUAGCUAGGUGGAUGGGUGGGUGGAUACAUGGAUGAGUGGAUGGGUGGAUUGGUGGGUGAGUGGAUAGGUGAAUGGAUGAUAGGUGGUGGAUGGUUGAGUGGGUGGAUUCAUGAUGGAUGGAUGGAUGGAUGGAUGGAUGGAUGGAUGGAUGAGUGGAUGGAUAAUAGGUUGAUGGGUGGAUAGGUAGAUGAGUGAAUAGAUAGAUAUAGAUCAGUGGGAGGAUUGGAAAGUAGGUGAAUGAAUCUCUUGCGGUCGCACUAGUGUGGAAUUCUCGGGUGUCAAGG
B6: ENSMUSG00000029636.434|Wasf3 (ssRNA)
RNA: GGGAGUUCUACAGUCCGACGAUCGCUUCGAUAUCCGCAUGCUAGUGGAUUGGUGGGUGAGUGGAUAGGUGAAUGGAUGAUAGGUGGUGGAUGGUUGAGUGGGUGGAUUCAUGAUGGAUGGAUGGAUGGAUGGAUGGAUGGAUGGAUGGAUGAGUGGAUGGAUAAUAGGUUGAUGGGUGGAUAGGUAGAUGAGUGAAUAGAUAGAUAUAGAUCAGUGGGAGGAUUGGAAAGUAGGUGAAUGAAUGGAUGGCAGAUAGAUGGAUCAAUUACAGAUGGAUGGAUGCAUGGAAUAGAUAGGUGGAUGCUCUUGCGGUCGCACUAGUGUGGAAUUCUCGGGUGUCAAGG
B7: ENSMUSG00000029636.423|Wasf3 (ssRNA)
RNA: GGGAGUUCUACAGUCCGACGAUCGCUUCGAUAUCCGCAUGCUAGAUGGGUGGGUUAGGUGGGUAAGUAGCUAGGUGGAUGGGUGGGUGGAUACAUGGAUGAGUGGAUGGGUGGAUUGGUGGGUGAGUGGAUAGGUGAAUGGAUGAUAGGUGGUGGAUGGUUGAGUGGGUGGAUUCAUGAUGGAUGGAUGGAUGGAUGGAUGGAUGGAUGGAUGGAUGAGUGGAUGGAUAAUAGGUUGAUGGGUGGAUAGGUAGAUGAGUGAAUAGAUAGAUAUAGAUCAGUGGGAGGAUUGGAAAGUAGGUGACUCUUGCGGUCGCACUAGUGUGGAAUUCUCGGGUGUCAAGG
B8: ENSMUSG00000029636.433|Wasf3 (ssRNA)
RNA: GGGAGUUCUACAGUCCGACGAUCGCUUCGAUAUCCGCAUGCUAGGAUGGGUGGAUUGGUGGGUGAGUGGAUAGGUGAAUGGAUGAUAGGUGGUGGAUGGUUGAGUGGGUGGAUUCAUGAUGGAUGGAUGGAUGGAUGGAUGGAUGGAUGGAUGGAUGAGUGGAUGGAUAAUAGGUUGAUGGGUGGAUAGGUAGAUGAGUGAAUAGAUAGAUAUAGAUCAGUGGGAGGAUUGGAAAGUAGGUGAAUGAAUGGAUGGCAGAUAGAUGGAUCAAUUACAGAUGGAUGGAUGCAUGGAAUAGAUAGGCUCUUGCGGUCGCACUAGUGUGGAAUUCUCGGGUGUCAAGG
B9: ENSMUSG00000029636.422|Wasf3 (ssRNA)
RNA: GGGAGUUCUACAGUCCGACGAUCGCUUCGAUAUCCGCAUGCUAUGAGUGGAUGGGUGGGUUAGGUGGGUAAGUAGCUAGGUGGAUGGGUGGGUGGAUACAUGGAUGAGUGGAUGGGUGGAUUGGUGGGUGAGUGGAUAGGUGAAUGGAUGAUAGGUGGUGGAUGGUUGAGUGGGUGGAUUCAUGAUGGAUGGAUGGAUGGAUGGAUGGAUGGAUGGAUGGAUGAGUGGAUGGAUAAUAGGUUGAUGGGUGGAUAGGUAGAUGAGUGAAUAGAUAGAUAUAGAUCAGUGGGAGGAUUGGAAAGUCUCUUGCGGUCGCACUAGUGUGGAAUUCUCGGGUGUCAAGG

Sequence of TDP-43 (Q13148 whole entry): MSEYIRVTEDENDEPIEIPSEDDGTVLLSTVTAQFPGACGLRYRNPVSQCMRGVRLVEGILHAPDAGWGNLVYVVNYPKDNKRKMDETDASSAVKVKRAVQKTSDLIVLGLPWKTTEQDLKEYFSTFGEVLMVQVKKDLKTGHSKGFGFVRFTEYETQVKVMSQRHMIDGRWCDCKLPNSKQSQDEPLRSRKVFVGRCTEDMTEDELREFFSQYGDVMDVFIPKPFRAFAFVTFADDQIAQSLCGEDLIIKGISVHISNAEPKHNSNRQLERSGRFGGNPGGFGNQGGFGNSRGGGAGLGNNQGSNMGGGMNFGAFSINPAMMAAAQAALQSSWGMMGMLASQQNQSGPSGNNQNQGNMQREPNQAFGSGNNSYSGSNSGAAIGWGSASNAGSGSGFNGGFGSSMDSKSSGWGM

The target of the test is TDP-43 (Homo sapiens, UniProt Q13148 1-414). As to the kind of experiment: RNA Bind-n-Seq with designed 260-mer pool; 25 mM Tris-HCl, 150 mM KCl, 3 mM MgCl2, BSA (printed 500 mg/mL), 20 units/mL SUPERase IN; pH not stated; 500 nM RNA pool, 1 h, 4 C; TDP-43 5, 50, 500 nM; high values mean tight binding. Conditions: protein: recombinant; tags: SBP (GST cleaved off with PreScission; pGEX-GST-SBP). The gist of the method:
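In 25 mM Tris-HCl, 150 mM KCl, 3 mM MgCl2, BSA and SUPERase IN, 500 nM of an in vitro-transcribed 260-nt 3′ UTR oligo pool was incubated for 1 h at 4 °C with SBP-tagged TDP-43 (5, 50 or 500 nM) captured on streptavidin beads. RNA remaining after washes was biotin-eluted, reverse transcribed, PCR-amplified and sequenced. Binding, R, is the bound-sample abundance of each oligo, normalized to mapped reads, divided by its abundance in input. Each duplicate used a separate, independent protein batch.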
In the case of B1, the binding signal was 3.58 R (bound/input frequency ratio).

As to B2, the binding signal was 3.86 R (bound/input frequency ratio).

Take B3: the binding signal is 6.71 R (bound/input frequency ratio).

Regarding B4, the binding signal was 6.61 R (bound/input frequency ratio).

On to B5, for which the binding signal is 1.66 R (bound/input frequency ratio).

Take B6: the binding signal was 7.94 R (bound/input frequency ratio).

As for B7, the binding signal is 4.57 R (bound/input frequency ratio).

Consider B8, for which the binding signal is 4.32 R (bound/input frequency ratio).

On to B9, for which the binding signal is 11.2 R (bound/input frequency ratio).
